# Screening data from PubChem.
# WRN helicase inh: inhibitors of human WRN helicase; Q14191; WRN helicase unwinding, fluorescent forked duplex, kinetic; Potency, µM (series often up to 114 µM), inactives show at the highest dose activity change, negative = inhibition, most hits filed as inhibitors; 360,000 tested, 0.46% active; note: % is set by controls: 0 for no effect and ±100 for the full control effect; nearly all actives have a fitted effect of over 55% in size
#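 Screening of the MLSMR collection measured strand separation of a quenched forked DNA duplex (100 nM) by 20 nM WRN with 2 mM ATP, all final. Compounds were preincubated with enzyme 15 min at room temperature.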
# POLB inh: blocks human DNA polymerase beta activity | 340,000 tested, 1.3% active | Potency, µM (top dose mostly 114 µM), without a hit: at the highest dose activity change, negative = inhibition, most hits filed as inhibitors | Pol beta primer extension/strand displacement, fluorescence kinetic; note: % is set by controls: 0 for no effect and ±100 for the full control effect
#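 Enzyme-only controls used 10 nM Pol beta; buffer lacking enzyme served as negative control. Compound preincubated 15 min, then 50 nM substrate added; 0 and 10 min reads at room temperature.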
# Pol kappa inh-1: inhibitors of human DNA polymerase kappa; Q9UBT6; purified Pol kappa, fluorescent DNA synthesis assay, 10 min; 400,000 tested, 0.53% active; AID 588579; Potency, µM (titrated, usually from 107 µM), for the others: at the highest dose activity, negative = inhibition, hits mostly inhibitors; note: % is set by controls: 0 for no effect and ±100 for the full control effect
#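 Inhibition of 10 nM Pol kappa is measured by a fluorescent read-out at 0 and 10 min following addition of 50 nM substrate (final), with a 15-min room-temperature compound preincubation.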
# FEN1 inh-1: inhibitors of human flap endonuclease 1 | P39748 | Recombinant FEN1 flap cleavage, fluorescence, 15 min | Potency, µM (titrated, usually from 114 µM), for the others: at the highest dose activity change, negative = inhibition, hits mostly inhibitors | 390,000 tested, 0.35% active; note: % is set by controls: 0 for no effect and ±100 for the full control effect; nearly all actives have a fitted effect of over 65% in size
# Target sequence (P39748 whole entry, looked up): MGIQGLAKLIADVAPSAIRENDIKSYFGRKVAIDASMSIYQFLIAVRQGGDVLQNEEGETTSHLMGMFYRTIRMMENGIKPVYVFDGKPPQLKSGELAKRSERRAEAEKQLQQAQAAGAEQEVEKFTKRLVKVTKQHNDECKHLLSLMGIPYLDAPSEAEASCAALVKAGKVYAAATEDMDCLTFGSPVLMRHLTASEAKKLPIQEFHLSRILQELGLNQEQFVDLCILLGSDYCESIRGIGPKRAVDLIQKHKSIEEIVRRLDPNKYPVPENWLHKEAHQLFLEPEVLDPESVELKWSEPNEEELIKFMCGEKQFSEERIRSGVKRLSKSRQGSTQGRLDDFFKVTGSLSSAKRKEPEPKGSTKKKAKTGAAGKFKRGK
#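 Steps: FEN1 (10 nM) dispensed; compound added by pin tool; 15 min at room temperature; substrate added to 50 nM final; reads at 0 min and 15 min; data normalized and fitted (four-parameter Hill).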
# Pol eta inh-1: DNA polymerase eta (human) inhibition. 390,000 tested, 1.2% active. Potency, µM (highest dose often 114 µM), inactives show at the highest dose activity change, negative = inhibition, most hits filed as inhibitors. recombinant Pol eta, fluorescent DNA replication assay. Q9Y253; note: % is set by controls: 0 for no effect and ±100 for the full control effect
#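 Pol eta at 10 nM preincubated with compounds 15 min at room temperature; reaction started with fluorescent substrate (50 nM final) and read kinetically at 0 and 10 min.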
# POLI inh: inhibitors of human DNA polymerase iota; Q9UNA4; Pol iota fluorescent replication assay, 10 min; Potency, µM (doses to about 115 µM), inactives show at the highest dose activity, negative = inhibition, hits mostly inhibitors; 390,000 tested, 1% active
#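 Pol iota at 10 nM preincubated 15 min with compounds at room temperature; reaction started with fluorescent substrate, 50 nM final. Fluorescence read kinetically at 0 and 10 min; buffer-only wells as negative control.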
# PGK validate: TbPGK inhibition, hit validation. shares compounds with Pol kappa inh-1. TbPGK coupled GAPDH assay, Kinase-Glo luminescence. Potency, µM (series often up to 57.5 µM), for the others: top-dose activity change, negative = inhibition, most hits filed as inhibitors. 500 tested, 79% active; note: % is set by controls: 0 for no effect and ±100 for the full control effect; nearly all actives have a fitted effect of over 65% in size
# Pol iota confirm: Inhibitors of human DNA polymerase iota, confirmation. shares compounds with Pol kappa inh-1. Pol iota primer extension, TAMRA/BHQ fluorescence. Potency, µM, hits mostly inhibitors. 1,500 tested, 77% active. AID 720496
# Pol kappa inh-2: confirmation of human DNA polymerase kappa inhibitors; 920 tested, 76% active; shares compounds with Pol eta inh-1; purified Pol-kappa, fluorescent strand-displacement substrate; Potency, µM, usual class: inhibitors
# Pol eta inh-2: Pol eta (human) inhibition, cherry-pick confirmation. AID 720502. Pol eta primer extension, TAMRA/BHQ fluorescence, 10 min. shares compounds with Pol eta inh-1. Potency, µM, most hits filed as inhibitors. 2,600 tested, 64% active
# FEN1 inh-2: FEN1 inhibition, cherry-pick retest; shares compounds with FEN1 inh-1; FEN1 flap cleavage, TAMRA/BHQ2 fluorogenic DNA substrate; Potency, µM, usual class: inhibitors; 880 tested, 79% active; AID 720498; note: nearly all actives have a fitted effect of over 60% in size
# * marks the source's active call; other numbers are inactive results; ? = inconclusive; . = not tested or not shown; [ ] = remark or other dose. Most compounds without a hit are left out; they make up all but 2.4% or so of the library. Calls come from the whole dose curve; as a rule, active = well fitted curve in the direction sought with a large enough effect; inconclusive = small, poorly fitted or top-dose-only effect, or another doubt; inactive = no such curve, though single readings can be large; an effect the other way counts as inactive or inconclusive. Potency is the fitted concentration of half-maximal effect.
SMILES,WRN helicase inh,POLB inh,Pol kappa inh-1,FEN1 inh-1,Pol eta inh-1,POLI inh,Pol iota confirm,Pol eta inh-2,FEN1 inh-2,others
O=C1/C(=C/c2ccccc2O)SC(=S)N1Cc1cccnc1,-2.6%,-0.2%,-4.2%,12.7%,-19.8%,?,.,.,.,
CCCC(=O)NC1CCCc2c1cnn2-c1ccc(C)c(C)c1 (centres undefined),8.7%,-2.2%,-18.6%,0.8%,-6.2%,11.0%,.,.,.,
C#CCNC(=O)C1=C[C@@H](c2ccccc2)C[C@@H](OCc2ccc(CO)cc2)O1,11.5%,1.0%,-7.7%,-10.1%,-18.1%,38.3%,.,.,.,
CCN(CC)CCN(C(=O)c1ccco1)c1nc2c(C)cccc2s1,.,-12.7%,1.1%,?,-7.9%,1.5%,.,.,.,
CC1(C)Cc2c(C#N)c(N3CCOCC3)nc(Cc3ccccc3)c2CO1,-32.3%[57.1 µM],24.3%,1.4%,2.0%,-19.5%,-10.0%,.,.,.,
CCc1ccccc1NC(=O)c1ccc(Cn2nc(N3CCN(c4ccccc4)CC3)ccc2=O)o1,.,15.8µM*,?,10.3%,-4.4%,79.4µM*,?,75.7*,.,Pol kappa inh-2=33.6*
CCOC(=O)C1CCCN(C(=O)CCCOc2cc(=O)n(C)c3ccccc23)C1 (centres undefined),4.5%,17.3%,-5.7%,-9.5%,-2.3%,36.8%,.,.,.,
CC(=O)Nc1ccc(NS(=O)(=O)c2ccc(Cl)c(C(=O)O)c2)cc1,-3.2%,18.0%,-17.4%,0.5%,-4.2%,30.2%,.,.,.,
O=C(C1COc2ccccc2O1)N1CCc2ccccc21 (centres undefined),?,31.6µM*,?,0.3%,79.4µM*,44.7µM*,75.2*,?,.,
Cc1cc(NC(=O)c2cncc(Br)c2)ccc1NC(=O)c1cc2ccccc2o1,-11.3%[11.6 µM],?,-11.7%,0.0%,50.1µM*,?,?,.,.,
Cc1ccc(NC(=O)C2CCN(S(=O)(=O)c3ccc4c(c3)NC(=O)C(C)S4)CC2)cc1C (centres undefined),-6.2%,87.1%,-4.9%,?,-18.8%,8.9%,.,.,.,
N#Cc1c(SCC(=O)Nc2nccs2)sc2c(O)cc(=O)[nH]c12,56.2µM*,8.91µM*,44.7µM*,44.7µM*,14.1µM*,12.6µM*,47.4*,30.1*,.,Pol kappa inh-2=16.8*
COc1cc(O)c(C(C)=O)c(CC(=O)O)c1,44.7µM*,15.8µM*,12.6µM*,22.4µM*,3.16µM*,12.6µM*,16.8*,8.49*,60.1*,PGK validate=8.19µM*
COc1ccc(/C=N/Nc2cc(C)nc3ccc(OC)cc23)c(OC)c1,12.6µM*,31.6µM*,?,22.4µM*,?,?,37.7*,47.8*,19*,
CCCCn1c(N)c(N(CC(C)C)C(=O)c2cc(=O)[nH]c3ccccc23)c(=O)[nH]c1=O,-10.7%,.,-8.5%,9.4%,5.3%,23.8%,.,.,.,
O=[N+]([O-])c1cccc(/C=N/Nc2nccnc2Cl)c1,-7.9%,35.8%,-6.3%,-11.7%,-8.7%,1.3%,.,.,.,
Cc1nnc(N/N=C/c2ccccc2F)n1N,2.4%,25.8%,-4.1%[60.1 µM],13.7%,-21.5%,?,.,.,.,
Cc1ccccc1C1=C/C(=C(\SS/C(C(=O)c2ccc(OCC(=O)O)c(Cl)c2Cl)=C2\C=C(c3ccccc3C)SS2)C(=O)c2ccc(OCC(=O)O)c(Cl)c2Cl)SS1,22.4µM*,.,79.4µM*,56.2µM*,14.1µM*,?,37.7*,23.9*,?,Pol kappa inh-2=16.8*
O=C(CN1CCC(NC(=O)c2ccc(Br)cc2)CC1)NCc1cccs1,6.7%,-0.3%,-7.7%,20.8%,5.0%,-14.4%,.,.,.,
COCC(=O)N(C)C[C@H]1Oc2cc(C#Cc3cccnc3)ccc2S(=O)(=O)N([C@H](C)CO)C[C@H]1C,-3.2%,.,.,.,-2.2%,.,.,.,.,
O=C(COC(=O)c1ccc([N+](=O)[O-])o1)NC1CCS(=O)(=O)C1 (centres undefined),-19.2%[57.1 µM],0.1%,-15.9%,?,44.7µM*,63.1µM*,?,?,7.57*,
Cc1ccc2nc3[nH]c(=O)[nH]c(=O)c3c(N)c2c1,-5.9%,.,11.4%,?,-28.4%,18.8%,?,.,60.1*,
CCc1n[nH]c(=S)n1/N=C/c1cc(OC)cc([N+](=O)[O-])c1O,?,1.5%,-34.6%,-28.9%,20µM*,?,33.6*,60.1*,.,
O=C1COc2ccc(C(=O)COC(=O)/C=C/c3ccc(Br)o3)cc2N1,35.5µM*,.,17.8µM*,?,1.58µM*,20µM*,21.2*,67.5*,?,
CCN(CC)CCC(=O)Nc1cccc2c1C(=O)c1ccccc1C2=O,?,20µM*,-21.0%,15.8µM*,-28.3%,15.8µM*,?,.,6.01*,
SMILES,WRN helicase inh,POLB inh,Pol kappa inh-1,FEN1 inh-1,Pol eta inh-1,POLI inh,Pol iota confirm,Pol eta inh-2,FEN1 inh-2,others
Cc1nc(S/C(=C/c2ccc(-c3ccc(C(=O)O)cc3)o2)C(=O)O)n[nH]1,-18.1%[11.6 µM],35.5µM*,?,?,17.8µM*,-95.5%,42.3*,19*,47.8*,
C/C=C\C=C\C(=O)N1CC2(CC(c3cccc(NC(=O)CC)c3)=NO2)C[C@H]1C(N)=O (some centres undefined),?,-21.5%,79.4µM*,?,35.5µM*,?,11.9*,53.6*,.,
CCN(CC)CCCNC(=O)c1nn2c(C(F)(F)F)cc(-c3ccccc3)nc2c1Cl,12.1%,-1.2%,19.2%,4.4%,-2.7%,33.6%,.,.,.,
Cc1ccc(C(=O)NC2CCCCNC2=O)cc1C (centres undefined),12.8%,-12.3%,-3.7%,5.2%,-11.8%,52.9%,.,.,.,
CCn1cc(C(=O)Nc2ccc(C)c([N+](=O)[O-])c2)cn1,-4.1%,-2.0%,-7.5%,-6.4%,-4.2%,-8.8%,.,.,.,
Cc1ccc(/C=C/C(=O)OCC(=O)c2ccc3c(c2)NC(=O)CO3)o1,-6.5%,.,2.9%,-16.0%,-3.4%,3.7%,.,.,.,
